Hits are enriched below; roughly 19% of the tested compounds scored in any of these assays.
HT1080NT lethal – qHTS for induction of synthetic lethality in tumor cells producing 2HG: qHTS for the HT-1080-NT fibrosarcoma cell line. HT-1080-NT fibrosarcoma viability, CellTiter-Glo ATP luminescence, 48 h. Potency, µM (highest dose often 46.1 µM), inactives show at the highest dose activity, negative = less viability, hits mostly cytotoxic. hit rate 1.6% among 360,000. AID 686970, 2013;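 also: NT is the 2HG producing partner of a matched IDH1 knockdown line; potency is read from the fitted curve at half-maximal effect; 0% = DMSO-treated cells and -100% = media-only wells without cells; nearly all actives have a fitted effect of over 55% in size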
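Read-out is CellTiter-Glo luminescence after 10 minutes at room temperature, following 48 hours' compound treatment of HT-1080-NT cells (750 cells/well, RPMI, 5% FBS, 37 degrees C).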
DT40 TDP1 no CPT – qHTS for Inhibitors of human tyrosyl-DNA phosphodiesterase 1 (TDP1): qHTS in cells in absence of CPT | hit rate 15% among 420,000 | DT40 Tdp1-/- hTDP1 cells, no CPT, ATP luminescence, 48 h | Potency, µM (series often up to 46.2 µM), for inactives: top-dose activity change, negative = growth inhibition, most hits filed as inhibitors; also: potency is read from the fitted curve at half-maximal effect; nearly all actives have a fitted effect of over 55% in size
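Compound effects on proliferation are scored in DT40 Tdp1-/-;hTDP1 cells in the absence of CPT. ATP levels (CellTiter-Glo luminescence) are recorded after a ≥48 hr, 37 °C incubation.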
IL-1B inflam inh – qHTS for Inhibitors of Inflammasome Signaling: IL-1-beta AlphaLISA Primary Screen | THP-1 LPS/ATP IL-1B secretion, AlphaLISA, 16 h; hits give low values | activity change, % at 57.5 µM | hit rate 4.7% among 360,000 | AID 743279, 2014; in the data active = activity change below about -50%; inconclusive = mostly about -30% to -49%
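Secreted IL-1B measured by AlphaLISA bead assay after 16 h compound exposure of THP-1 cells; compounds (final up to 57.5 uM) added 1 h before LPS (250 ng/mL) and ATP (1.25 mM) stimulation; lower signal means less secretion.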
HT1080 IDH1KD tx – qHTS for induction of synthetic lethality in tumor cells producing 2HG: qHTS for the HT-1080-IDH1KD cell line | HT-1080 IDH1 knockdown viability, ATP luminescence, 48 h | hit rate 2% among 360,000 | Potency, µM (highest dose often 46.1 µM), without a hit: top-dose activity, negative = toxicity, most hits filed as cytotoxic;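 also: potency is read from the fitted curve at half-maximal effect; 0% = DMSO wells and -100% = cell-free medium wells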
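After a 2 h attachment period, IDH1KD HT-1080 cells took pin-transferred compound for 48 h at 37 °C; ATP-based luminescence after 10 min room-temperature reagent incubation reported viability.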
DT40 TDP1 CPT – qHTS for Inhibitors of human tyrosyl-DNA phosphodiesterase 1 (TDP1): qHTS in cells in presence of CPT; chicken DT40 Tdp1-/-;hTDP1 cells + 20 nM CPT, ATP luminescence, 48 h; AID 686979, 2013; Potency, µM (doses to about 46.2 µM), for the others: at the highest dose activity change, negative = growth inhibition, most hits filed as inhibitors; hit rate 12% among 420,000; also: potency is read from the fitted curve at half-maximal effect; nearly all actives have a fitted effect of over 55% in size
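Chicken DT40 Tdp1-/- cells complemented with human TDP1, 400 cells/well, exposed to compounds plus 20 nM camptothecin for at least 48 h at 37 C; viability read as ATP content by CellTiter-Glo luminescence.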
Starred values were filed as active, the others as inactive; i = inactive; ? = inconclusive; . = no result given; [ ] = remark or other dose. Unless noted, calls follow the shape of the dose curve; as a rule, active = well fitted curve in the direction sought with a large enough effect; inconclusive = small, poorly fitted or top-dose-only effect, or another doubt; inactive = no such curve, though single readings can be large; an effect the other way counts as inactive or inconclusive. Unless noted, % is scaled to controls: 0 for no effect and ±100 for the full control effect.

SMILES	HT1080NT lethal	DT40 TDP1 no CPT	IL-1B inflam inh	HT1080 IDH1KD tx	DT40 TDP1 CPT
CCOC(=O)c1ccc(NC(=O)Cn2c(=O)cc(C(F)(F)F)c3c(C)nn(C)c32)cc1	.	16%	.	.	-12%
Cc1c(Cl)cccc1NC(=O)C(C)n1nnc2sc3c(c2c1=O)CCCC3 (stereo unspecified)	.	-18%	.	.	?
CC(C)Cc1nn2c(=O)cc(COC(=O)c3cccc(NC(=O)c4ccccc4)c3)nc2s1	.	-4%	.	.	-3%
CCc1ccc(NC(=O)CSc2nc(-c3cccc(OC)c3)nc3c2Cc2c(CO)cnc(C)c2O3)cc1	.	7.3µM*	.	.	6.5µM*
COc1ccc(-c2noc(C3CCCN(C(=O)c4ccccc4)C3)n2)cc1 (stereo unspecified)	?	?	-17	-23%	?
COc1cc(/C=C/C(=O)c2ccc(F)cc2)cc(OC)c1OC	23µM*	16µM*	-74*	18µM*	?
CCCOC(=O)c1ccc(NC(=O)/C=C/c2cccs2)cc1	-12%	18µM*	-11	-21%	?
O=C(NCCO)C(=O)Nc1c2c(nn1-c1ccc(F)cc1)CSC2	.	-2%	.	.	-7%
O=C(Nc1ccc(O)cc1)c1cc2n(n1)C(C(F)(F)F)CC(c1ccco1)N2 (stereo unspecified)	?	7.3µM*	12	?	9.2µM*
CC12C=CC(=O)C=C1CCC1C2CCC2(C)C(C(=O)CO)CCC12 (stereo unspecified)	12%	?	3	22%	?
COCC1CCCN(c2nc(CN3CCN(C(=O)c4ccco4)CC3)nc3ccccc23)C1 (stereo unspecified)	.	-19%	.	.	10%[9.04 µM]
Cc1ccc(Sc2cnc(N)nc2C)cc1	2%	16µM*	-11	-4%	?
COc1ccc(CCN(C(=O)C(F)(F)F)C(C(=O)NC2CCCC2)c2cccs2)cc1OC (stereo unspecified)	-20%	1.8µM*	-20	-10%	7.3µM*
O/N=C(/CCc1ccccc1)c1ccc2c(c1)OCCO2	-7%	?	?	-15%	9%
O=C(NCCCn1ccnc1)c1sc2cc([N+](=O)[O-])ccc2c1Cl	-27%	16µM*	59	-24%	13µM*
CCOC(=O)c1sc(N2C(=O)c3oc4ccc(F)cc4c(=O)c3C2c2ccc(O)cc2)nc1C (stereo unspecified)	.	-18%	.	.	10%
CCCCN(C1CCS(=O)(=O)C1)S(=O)(=O)c1ccc(OC)cc1 (stereo unspecified)	0%	-19%	22	-6%	0%
O=[N+]([O-])c1ccc2nc(-c3ccc(Cl)cc3)[nH]c2c1	-10%	16µM*	?	-10%	?
CCCCCn1c(CCNC(=O)c2cccc(C)c2)nc2ccccc21	.	18µM*	.	.	21µM*
C/C(=N\NC(=O)c1c(Cl)c(C)nn1C)c1ccc(NC(=O)C2CCC2)cc1	1.6µM*	0.37µM*	101	0.82µM*	0.65µM*
COc1ccc2nc(NC(=O)C3CC(=O)N(c4ccc5c(c4)OCCO5)C3)sc2c1 (stereo unspecified)	-1%	?	-21	-18%	?
CCN(CC)S(=O)(=O)c1cccc(C(=O)OCC(=O)C23CC4CC(CC(C4)C2)C3)c1	2%	23µM*	-6	1%	?
Cc1cccc(NC(=O)CSc2ccc(C(N)=O)cc2[N+](=O)[O-])c1C	10%	-9%	13	0%	?
COc1ccc(-c2cnnc(N/N=C/c3ccc(C)o3)n2)cc1	6%	18µM*	-19	-1%	?
O=S(=O)(c1cccc(NC(=S)N2CCN(c3ccccc3)CC2)c1)C(F)F	-1%	16µM*	-15	1%	13µM*
SMILES	HT1080NT lethal	DT40 TDP1 no CPT	IL-1B inflam inh	HT1080 IDH1KD tx	DT40 TDP1 CPT
Cc1cc(C)c(C)c(S(=O)(=O)NC(C(=O)NCCc2ccco2)C(C)C)c1C (stereo unspecified)	-9%	-22%	0	5%	-7%
CCCCNC(=S)Nc1ccccc1Cc1ccccc1	-5%	?	-13	-12%	?
COc1ccc(NC(=O)c2nnn(Cc3nc(-c4cc(OC)c(OC)c(OC)c4)oc3C)c2C)cc1Cl	.	-13%	.	.	1%
CCOc1ccccc1N(C)S(=O)(=O)c1ccc2c(c1)CC(C)N2C(=O)C1CC1 (stereo unspecified)	?	16µM*	-4	15µM*	23µM*
CCN(CC)CCn1c(=N)n(CC(O)COc2ccccc2)c2ccccc21 (stereo unspecified)	16µM*	18µM*	-29	?	?
Cc1ccc(Cl)cc1Nc1nc(N2CCOCC2)nc(N2CCOCC2)n1	-1%	?	-54*	1%	?
O=[N+]([O-])c1ccc(Nc2nc(NC3CCCCC3)nc(N3CCCC3)n2)cc1	7%	23µM*	-24	17%	26µM*
CCc1cc(-c2nnn(CCC3COCCO3)c2CC)cc(CC)c1-c1cn(CCc2c[nH]c3ccccc23)nn1 (stereo unspecified)	5%	?	-3	2%	?
O=C(Nc1c[nH]c(=O)[nH]c1=O)c1ccc([N+](=O)[O-])cc1	-5%	11%	15	0%	-1%
Cc1ccc(C(=O)N/C(=C/c2ccccc2F)C(=O)NCCCn2ccnc2)cc1	5%	17%	-24	4%	?
CCN(CC)S(=O)(=O)c1ccc2[nH]c(=O)cc(C(=O)Nc3cccc(C(C)=O)c3)c2c1	1%	?	17	-1%	4%
CN(c1ccc(OCC(=O)OCC(=O)Nc2c(F)c(F)c(F)c(F)c2F)cc1)S(=O)(=O)c1ccc(F)cc1	21%	-19%	6	2%	3%
COc1cccc(C(=O)NCc2ccccc2OC)c1	0%	-18%	-18	0%	3%
CCCn1c(SCc2ccon2)nc2ccccc2c1=O	-19%	?	-2	-28%	-20%
CCOc1ccc(-c2cc(C(=O)Nc3ccc(C)c(NS(C)(=O)=O)c3)[nH]n2)c(C)c1	-27%	?	-2	?	18µM*
COc1ccccc1NC(=O)c1ccc(C)c(S(=O)(=O)N2CCCCC2)c1	-8%	26µM*	-19	?	?
CC(=O)N1CC(C)Sc2ccc(S(=O)(=O)NCCc3ccccc3)cc21 (stereo unspecified)	-12%	10µM*	53	-16%	13µM*
COc1ccccc1CNc1ncncc1-c1ccccc1Cl	.	-10%	.	.	3%
CCOc1ccc(/C=C2/C(=O)N(c3ccc(OC)cc3)C(=S)N2CC(=O)OC)cc1OCC	-11%	?	29	-7%	?
O=C(CSc1ccc2nnc(CCNC(=O)c3ccc(F)cc3)n2n1)NCc1ccco1	1%	12%	i	3%	10%

Screening results (PubChem BioAssay)
